PostGolgi ctrl = inhibits growth of the yeast control strain; inhibition, % at 10 µM; actives 5% (n = 98,000); efflux-deficient yeast background strain, growth absorbance A615, 16 h
Cav32 inh = blocks human Cav3.2 T-type calcium channel. O95180. Cav3.2-expressing cells, Fluo-4 calcium fluorescence FDSS; stronger effect = lower value. B-score at 10 µM. actives 4% (n = 100,000);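 active means single-dose well whose peak fluorescence ratio is a statistical outlier from its plate by either plate-standardised score or position-corrected B-score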
hDAT+cocaine = changed human dopamine transporter uptake under cocaine IC80 | Q01959 | LLC-PK1 hDAT cells, [14C]-dopamine uptake with cocaine IC80; actives deviate in either direction | B-score at 10 µM | actives 1.3% (n = 110,000) | AID 449768;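 active means Z score or B-score, a plate-position-corrected score, falls beyond the plate's 99.7% confidence bounds, in either direction; inactive means both scores lie inside the 99.7% bounds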;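 further: scored against the spread of the other compound wells on the same plate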
PostGolgi yeast = growth inhibition of a yeast mutant, post-Golgi transport screen. post-Golgi transport phenotypic cell assay. inhibition, % at 10 µM. actives 0.9% (n = 98,000);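 further: yeast cells grown in 1536-well plates; yeast grown about 18 h at 30C before absorbance read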
TNAP act mid DEA = activators of human TNAP at intermediate phosphate acceptor | P05186 | purified TNAP, CDP-star luminescence, 100 mM DEA, 30 min; stronger effect = higher value; scale: 0 levamisole-inhibited, 1 vehicle-only enzyme | activation factor at 20 µM | 64,000 tested, under 10 active | AID 813;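 active means activation factor of at least 2 at 20 µM, relative to controls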
Smad3 FoxH1 inh = Smad3 (human) transcription factor binding inhibition | actives 0.29% (n = 88,000) | TR-FRET Smad3/Dy647-FoxH1 peptide binding, europium anti-His | inhibition, % at 25 µM | P84022;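 active means compounds that reduce the energy-transfer binding signal between the protein and its labelled peptide by more than half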;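 further: 0% = Smad3 plus labelled peptide maximal FRET and 100% = peptide-only background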
Numbers without * were called inactive; · = no result given. Shown are actives, neighbours in structure and some others; about 8.7% of the full set was active somewhere. Unless noted, no stated cut-off is given here; in the data, active means inhibition above about 30%; inactive means the rest.

SMILES	PostGolgi ctrl	Cav32 inh	hDAT+cocaine	PostGolgi yeast	TNAP act mid DEA	Smad3 FoxH1 inh
CC(c1ccccc1)n1cncc1C(=O)O (stereo not given)	·	-0.13	-0.57	·	·	10
O=C(Nc1ccc(Br)cc1)c1nn(C23CC4CC(CC(C4)C2)C3)cc1Br	1	-3.4	3*	6	·	·
COC(=O)C(O)(c1ccc(N(C)S(=O)(=O)c2ccccc2)cc1)C(F)(F)F (stereo not given)	-1	-0.86	1.1	-1	1	-1
Cc1ccc2nc3c(cc2c1)CC1(C(=O)N(C)C(=O)N(C)C1=O)C1CCCCN31 (stereo not given)	2	0.11	2.9*	-4	0.9	9
CCN(c1ccc(C(O)(C(=O)OC)C(F)(F)F)cc1)S(=O)(=O)c1ccc(C)cc1 (stereo not given)	35*	-4.9*	0.62	-2	·	3
CCSP1(=S)N=C(N2CCOCC2)C(C#N)=C2CCCN21 (stereo not given)	9	-1.7	-0.88	-2	0.9	3
Cc1ccc(N2C(=O)/C(=C/c3ccc(CN(CCC#N)S(C)(=O)=O)o3)C(=O)NC2=S)cc1C	-2	1.2	0.53	-3	·	·
O=C(O)C[C@@H]1OCC=C2CN3CC[C@]45c6ccccc6N[C@H]4[C@H]1[C@H]2C[C@H]35	·	·	·	·	·	-14
O=C1N[C@]2(CN3CCC2CC3)C(=O)N1CN(Cc1ccccc1)c1ccccc1	·	·	·	·	·	-4
COC(=O)[C@@H]1c2cc3c(c(O)c2[C@@H](O)C[C@]1(C)O)C(=O)c1c(O)cc2c(c1C3=O)O[C@H]1O[C@]2(C)[C@@H](O)[C@H](N(C)C)[C@H]1O	·	·	·	·	·	27
COC(=O)CC1NC2CCCCC2NC1=O (stereo not given)	7	1	-0.53	1	0.9	7
O=C(Cn1ncc2c3ccccc3n(Cc3ccc(F)cc3)c2c1=O)N1CCC2(CC1)OCCO2	13	-8*	0.75	3	0.8	10
O=c1[nH]cnc2[nH]cc(CN3CCCCC3)c12	·	·	·	·	·	78*
N#CC1=C(N)Oc2c(c(=O)oc3ccccc23)C1c1cccnc1 (stereo not given)	10	-0.9	-0.65	2	0.9	5
Cc1nc2ccccc2n1C1CCN(Cc2nnnn2CCc2ccccc2)CC1	39*	-1.1	-0.022	1	0.9	-6
CCOC(=O)[C@@H]1[C@H]2c3ccccc3-c3ccccc3[C@@H]2C[C@H]1O	·	·	·	·	·	18
Cc1cccc(N2C(=O)/C(=C/c3ccc(CN(CCC#N)S(C)(=O)=O)o3)C(=O)NC2=S)c1	5	1	0.55	12	·	·
Cc1c2cnn(CC(=O)N3CCC4(CC3)OCCO4)c(=O)c2c(C)n1Cc1ccccc1	5	0.27	-0.0087	3	0.9	·
CC(C)CNC(=O)c1c(N)n(Cc2ccco2)c2nc3ccccc3nc12	55*	-1.2	-1.1	3	·	-10
CN1CCc2nc3sc(C(=O)NC(C)(C)C)c(N)c3cc2C1	68*	0.68	0.1	96*	·	3
CNP1(NC)=NC(C(F)(F)F)=NC(C(F)(F)F)=N1	0	·	0.092	-1	0.8	9
CCCCCCOc1ccc(CN2CCN(CCO)CC2)cc1	31*	0.83	1	89*	1	5
COC(=O)C1=C(c2cc3ccccc3s2)C[C@@H]2CC[C@H]1N2C(=O)NCc1ccc(F)cc1	·	-3.4*	0.072	·	·	·
COc1ccc(-n2c(=O)[nH]c3ccccc3c2=O)cc1	1	-0.073	-1.3	-2	·	0
CC12CN3CCN(CC(C3)C1O)C2 (stereo not given)	7	-0.39	0.29	5	0.9	9
SMILES	PostGolgi ctrl	Cav32 inh	hDAT+cocaine	PostGolgi yeast	TNAP act mid DEA	Smad3 FoxH1 inh
CN1C(=O)/C(=C/c2ccc(N3CCCCCC3)o2)C(=O)NC1=S	·	-4.5*	0.4	·	·	-14
CO[C@@H]([CH2][Hg][n]1cnc2c1c(=O)n(C)c(=O)n2C)CN1C(=O)c2ccccc2S1(=O)=O	·	·	·	·	·	64*
Oc1ccc(CC2CC3CCN2CC3)cc1O (stereo not given)	-7	0.75	0.71	-1	0.5	-1
O=P(Nc1ccccc1)(Nc1ccccc1)Oc1cccc(Cl)c1	16	-7.1*	0.35	-8	·	·
CCn1nc(-c2ccccc2)nc2c(=O)n(C)c(=O)nc1-2	102*	-1.7	-0.018	106*	0.8	·
O=c1[nH]c(=O)n(CCC2=CCCCC2)c(O)c1C=Nc1cccc(F)c1	11	0.3	-0.49	2	·	15
COc1cc2c(cc1OC)[C@]13CCN4CC5=CCO[C@@H](CC(=O)O)[C@H]([C@H]5C[C@H]41)[C@@H]3N2	·	·	·	·	·	88*
CC(C)(C)n1c(O)c(C=Nc2ccc3c(c2)CCC3)c(=O)[nH]c1=O	45*	-2.3	0.4	1	0.8	-3
CCOC(=O)C(O)(c1ccc(N(CC)S(=O)(=O)c2ccc(C)cc2)cc1)C(F)(F)F (stereo not given)	1	-6.2*	0.1	-13	·	22
CCN(CC)c1ccc(CN2CC=C(c3ccc(F)cc3)CC2)cc1	22	-0.86	0.53	60*	·	11
COc1cc2c(cc1OC)[C@]13CC[N@+]4(C)CC5=CCO[C@@H]6CC(=O)N2[C@@H]1[C@@H]6[C@@H]5C[C@]34O	·	·	·	·	·	93*
COc1ccc(P2(=O)Nc3ccccc3N2)cc1	11	-2.1*	0.22	-11	0.8	-9
CN1C(=O)N(C)C(=O)C2(Cc3cc(N)ccc3N3CCN(c4ccccc4F)CC32)C1=O (stereo not given)	3	-0.68	-1.4	0	0.8	15
COC(=O)c1c(C)ccc2c(O)c3c(cc12)C(=O)c1c2c(cc(O)c1C3=O)[C@@]1(C)O[C@@](C)(O2)[C@@H](O)[C@H](N(C)C)[C@H]1O	·	·	·	·	·	94*
CCOC(=O)c1c(C)n(CCOC)c2ccc(O)cc12	-1	1.2	0.13	-6	0.8	-4
c1ccc(CCn2nnnc2CN2CCC(n3nnc4ccccc43)CC2)cc1	1	0.77	0.17	-6	1	-3
O=C1C(=O)c2ccccc2-c2ccccc21	38*	-0.1	-1.1	7	·	·
CCN(CC)CCCN=C(C)c1c(O)n(-c2ccc(C)cc2)c(=O)[nH]c1=O	0	-0.27	0.6	5	0.9	-3
C=Cn1ccnc1P(=S)(c1nccn1C=C)c1nccn1C=C	-2	0.22	-1.3	3	·	-10
CNc1ccc2oc(C[C@H]3O[C@@]4(CC[C@H]3C)O[C@H]([C@H](C)C(=O)c3ccc[nH]3)[C@H](C)C[C@H]4C)nc2c1C(=O)O	·	4.4*	-0.8	·	·	·
COc1ccn(C)c(=O)c1C#N	·	-0.091	0.91	·	·	·
Cc1nn(-c2ccccc2)c(Cl)c1C1C(C#N)=C(N)Oc2c1c(=O)oc1ccccc21 (stereo not given)	31*	·	-0.3	6	0.9	-13
CC(C)(O)/C=C/C(=O)[C@](C)(O)[C@H]1[C@H](O)C[C@@]2(C)[C@@H]3CC=C4[C@H](C=C(O)C(=O)C4(C)C)[C@@]3(C)C(=O)C[C@]12C	·	·	·	·	·	-5
CN1C(=O)/C(=C\c2ccc(N3CCCCC3)o2)C(=O)NC1=S	-1	-4.8*	-0.14	1	·	·
O=C(Nc1cccnc1)c1c(O)c2c(n(Cc3ccccc3)c1=O)CCCC2	38*	-2.8	-0.16	-1	1	-11

Source: PubChem (several laboratories)
